# p47phox inh = p47phox/p22phox peptide binding inhibitors, primary screen, biochemical, uHTS, NADPH oxidase regulatory subunit; fluorescence polarization, 2 h; 0.53% of 220,000 active; inhibition, % at 24.7 µM; AID 1274, 2008;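 active means inhibition above about 30%, limit read from the data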;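 further: 0% = p47phox with labelled peptide and 100% = labelled peptide alone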
# Furin inhibitor = human furin inhibitors, primary screen, biochemical, fluorescence intensity; P09958; purified furin, fluorogenic substrate cleavage; inhibition, % at 20 µM or 30 µM; 0.061% of 220,000 active; AID 463115, 2010; in the data active means inhibition above about 25%
# Target sequence (P09958 108-714 limits assumed): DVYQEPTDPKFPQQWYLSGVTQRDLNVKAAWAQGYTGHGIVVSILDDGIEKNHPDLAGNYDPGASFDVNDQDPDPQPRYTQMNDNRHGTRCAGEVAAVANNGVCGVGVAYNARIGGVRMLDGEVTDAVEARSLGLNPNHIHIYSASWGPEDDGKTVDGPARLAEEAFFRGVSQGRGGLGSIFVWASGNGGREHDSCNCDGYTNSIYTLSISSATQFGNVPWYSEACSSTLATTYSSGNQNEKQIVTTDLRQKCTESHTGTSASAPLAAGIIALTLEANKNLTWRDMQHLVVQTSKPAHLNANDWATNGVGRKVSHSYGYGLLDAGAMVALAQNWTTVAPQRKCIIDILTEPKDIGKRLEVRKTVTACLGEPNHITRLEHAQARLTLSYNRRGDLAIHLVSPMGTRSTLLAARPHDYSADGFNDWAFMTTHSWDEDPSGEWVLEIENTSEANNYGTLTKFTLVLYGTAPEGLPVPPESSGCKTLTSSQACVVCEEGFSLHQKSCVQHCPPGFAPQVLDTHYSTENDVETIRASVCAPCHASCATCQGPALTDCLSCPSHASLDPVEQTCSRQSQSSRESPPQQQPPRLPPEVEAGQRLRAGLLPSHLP
# HSV augment = enhancers of HSV replication in host cells, fold increase, host cell viability; HSV replication augmentation in cells; maximum fold increase; 0.005% of 220,000 active; in the data active means maximum fold increase above about 1.5; tested in PC3 cells
# Wee1 stabilizer = Wee1 degradation inhibitors, primary screen, cell-based, HeLa, Wee1K328M-luciferase, luminescence | Wee1-like protein kinase (Homo sapiens), P30291 | HeLa Luc-Wee1K328M stability; 100% = proteasome inhibitor MG132 effect | reporter increase, % at 5 µM | 1.2% of 220,000 active;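 active means activation above the mean of all tested compounds plus 3 SD, set per screening run, cut at about 8.8% in these data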;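 further: cells exposed to compound for 20 h before luminescence read; 0% = DMSO alone and 100% = MG132 at 30 µM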
# EP2 modulator = EP2 receptor modulators, cAMP readout, primary screen, cell-based, HTRF cAMP, PGE2 stimulation. 0.83% of 260,000 active. induction, % at 25 µM. EP2-expressing cells, cAMP HTRF FRET, PGE2 co-stimulation. Prostaglandin E2 receptor EP2 subtype (Homo sapiens), P43116;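 active means compounds whose cAMP rise, as percent of the full-agonist control response, exceeds 60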;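 further: rat C6 glioma line stably carrying human EP2 under a CMV promoter; the protocol text gives 20 µM as final concentration; 100% = response of wells given 1 µM PGE2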
# EP2 antag = human EP2 receptor antagonists, primary screen, TR-FRET cAMP, C6 glioma cells. 0.52% of 260,000 active. Prostaglandin E2 receptor EP2 subtype (Homo sapiens), P43116. AID 1422, 2008. inhibition, % at 25 µM. C6 glioma cells expressing human EP2; cells stimulated with saturating PGE2;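 active means percent inhibition above 40 after rounding to a whole number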;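 further: rat C6 glioma host cells with rolipram phosphodiesterase inhibitor present; the protocol text gives 20 µM as final concentration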
# Wee1 stab conf = Wee1 degradation inhibitors, confirmation, cell-based, HeLa, Wee1K328M-luciferase, luminescence, triplicate; 4% of 1,100 active; shares compounds with Wee1 stabilizer; activation, % at 5 µM; HeLa Luc-Wee1K328M degradation; vehicle 0%, proteasome-blocked wells 100%; in the data active means activation above about 8.9%
# * marks the source's active call; other numbers are inactive results; i = inactive; ? = inconclusive; / = no result given. This is a sample that favours compounds with a hit; in the whole collection about 2.8% have one here.
SMILES,p47phox inh,Furin inhibitor,HSV augment,Wee1 stabilizer,EP2 modulator,EP2 antag,Wee1 stab conf
Clc1ccc(Nc2nc3c(s2)CCCC3)cc1,/,/,/,/,16,18,/
COC(=O)c1cc(C#N)c(SCc2ccccc2)nc1C,1,-6,i,0,56,8,/
CCC1Oc2ccccc2N(CC(=O)N2CCCC2)C1=O (centres undefined),/,/,/,/,10,17,/
Nc1nc(-c2ccccn2)nc(N)c1Cc1c(F)cccc1Cl,-5,-7,i,2,-33,5,/
CCN(CC)CC(=O)NN(Cc1ccccc1)c1ccccc1,-9,-29,i,11*,10,3,2
CC(=O)N1[C@@H]2CC3C4CC=C5C[C@@H](O)CC[C@]5(C)C4CC[C@]3(C)[C@@]21C(C)=O (some centres undefined),-7,-19,i,0,13,9,/
O=C(O)c1ccc(CSc2nnc(COc3ccccc3)o2)cc1,-5,-27,i,14*,31,5,4
O=C(CCC(=O)Nc1nnc(C2CCCCC2)s1)NCC1CCCO1 (centres undefined),-8,-17,i,16*,6,3,2
CCn1ncc(Br)c1C(=O)Nc1cccc(F)c1,-2,-21,i,13*,-1,5,2
COc1ccccc1C(=O)NCc1n[nH]c(=S)n1Cc1ccccc1,3,-17,i,0,18,1,/
Cc1ccc(-c2nn3c(C)nnc3s2)cc1NC(=O)c1cc2ccccc2o1,/,/,/,/,-42,10,/
CCCCc1c(C)nc(Nc2ccc(OC)cc2)[nH]c1=O,-13,-20,i,18*,-1,6,-1
O=C(/C=C\Nc1ccc(Br)cc1)c1cccnc1,-5,-12,i,11*,-23,7,0
S=C(NCCN1CCOCC1)Nc1cccc(Cl)c1,-1,-16,i,15*,5,7,-1
COc1cc(C(=O)NCc2nnc(SCC(=O)Nc3nc4ccccc4s3)o2)cc(OC)c1OC,-9,2,i,12*,19,5,1
CCCC(=O)Nc1c(C(=O)OCC)oc2ccccc12,/,-32,i,0,18,7,/
COc1ccc2c(=O)c(-c3ccccc3)coc2c1,-3,-21,i,9.9*,16,11,4
Cc1ccc(-c2nnc(N)s2)cc1,4,-12,i,-1,0,3,/
CC(=O)Nc1ccc(S(=O)(=O)NCc2ccncc2)cc1,8,-14,i,12*,-45,5,-1
CCOc1ccc(C(=O)NCC(=O)OCC(=O)Nc2ccccc2OC)cc1,-2,-6,i,-2,23,10,/
CCC1CCC(NC(=O)Nc2cccc(OC)c2)CC1 (centres undefined),-1,-18,i,16*,-47,7,4
Cc1ccc(-n2nc(-c3ccccc3)cc2Nc2ccccc2N)cc1,-6,-27,i,11*,9,3,2
COc1ccccc1OCC(=O)Nc1ccc(N2CCCCC2)cc1,-6,-35,i,11*,-23,6,0
CCN(CC)c1ccc2cc(-c3nc4ccccc4[nH]3)c(=O)oc2c1,-80,4,?,-2,-1,9,/
CCOC(=O)c1sc2ncn(CC(=O)Nc3ccc(Cl)cc3)c(=O)c2c1C,/,/,/,/,2,11,/
SMILES,p47phox inh,Furin inhibitor,HSV augment,Wee1 stabilizer,EP2 modulator,EP2 antag,Wee1 stab conf
CCOc1ccc(C(=O)NC2CCN(C(=S)NCCOC)CC2)cc1,/,/,/,/,-15,4,/
CCC(C)[C@H](NC(=O)N1CCN(c2cccc(C(F)(F)F)c2)CC1)C(=O)OC (some centres undefined),2,-13,i,12*,9,5,3
CCOC(=O)c1ccccc1NC(=O)CN(c1ccc(OCC)cc1)S(C)(=O)=O,0,-13,i,12*,21,11,4
COc1cc(/C=N/N=C(/C(=O)c2ccccc2)c2ccccc2)cc(OC)c1O,-30,-14,i,12*,47,4,0
O=C(Nc1ccccc1Cl)c1ccccc1,-9,-15,i,3,2,7,/
CCOc1ccc(CC(=O)NNC(=S)NC)cc1,-10,-10,i,14*,-21,5,-3
C[C@]12CCC(=O)C=C1CC[C@@H]1[C@@H]2C(=O)C[C@@]2(C)[C@H]1CC[C@]2(O)C(=O)CO,5,-10,i,-3,2,12,/
CCOc1ccccc1NC(=O)Nc1cccc(NC(C)=O)c1,-11,-19,i,2,-25,11,/
Cc1ccn2cc(CNS(=O)(=O)c3cccs3)nc2c1,-6,-14,i,13*,-6,6,-1
CNC(=S)Nc1ccc(OCc2ccccc2)cc1,-11,-27,i,1,-18,6,/
